In the library only some 3.5% were active in any assay of this set; here they are far more common.
GPR151 ag: activators of human GPR151; activation, % at 11.2 µM; 650,000 compounds, 1% hits; PathHunter beta-arrestin GPR151 cells, luminescence; Q8TDV0; in the data active = activation above about 4.9%;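 also: 0% = median of compound wells and 100% = cells with positive control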
Target sequence (Q8TDV0 whole entry, looked up): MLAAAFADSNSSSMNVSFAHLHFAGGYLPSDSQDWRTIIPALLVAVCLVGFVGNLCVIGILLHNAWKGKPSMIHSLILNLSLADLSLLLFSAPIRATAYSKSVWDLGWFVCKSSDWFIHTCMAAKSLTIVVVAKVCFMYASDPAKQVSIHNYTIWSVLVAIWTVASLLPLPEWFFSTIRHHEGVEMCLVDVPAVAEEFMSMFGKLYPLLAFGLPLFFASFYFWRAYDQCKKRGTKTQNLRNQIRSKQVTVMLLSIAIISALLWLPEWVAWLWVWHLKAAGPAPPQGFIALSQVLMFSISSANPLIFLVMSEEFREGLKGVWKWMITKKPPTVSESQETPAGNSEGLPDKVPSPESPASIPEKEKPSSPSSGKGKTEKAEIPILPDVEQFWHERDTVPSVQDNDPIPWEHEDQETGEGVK
TEAD-YAP block: TEAD-YAP interaction inhibition; AID 1259422; HEK-TIYL cells, TEAD-Gal4/YAP UAS-luciferase luminescence; 640,000 compounds, 1.4% hits; inhibition, % at 9.12 µM; in the data active = inhibition above about 32%;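 also: 0% = median of test compound wells and 100% = reference inhibitor wells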
FBW7 act: human FBW7 E3 ligase activation, primary screen. Q969H0. AlphaScreen FBW7–phospho-cyclin E peptide binding, activator screen. normalized activity (activation), % at 26.1 µM. 650,000 compounds, 0.13% hits; in the data active = normalized activity above about 1.9%;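 also: purified mutant Fbw7 with reduced substrate affinity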
MITF inh: human MITF inhibition, primary screen; AlphaScreen MITF homodimerization, bead proximity signal; inhibition, % at 2.6 µM; 650,000 compounds, 0.91% hits; in the data active = inhibition above about 50%;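 also: 0% = vehicle wells with protein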
GPR151 conf act: confirmation of human GPR151 activators | shares compounds with GPR151 ag | GPR151 PathHunter beta-arrestin cells, luminescence, 90 min; % of EA-reagent control over plate median | activation, % at 11.2 µM | 6,700 tested, under 10 active | AID 1508609;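 active = mean percent activation across replicates above the confirmation screen cutoff of 4.91%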
GPR119 counter: counter-screen for GPR151 activators: effect on human GPR119; activation, % at 11.2 µM; shares compounds with GPR151 ag; 6,700 compounds, 0.3% hits; GPR119 PathHunter beta-arrestin cells, luminescence, 90 min; 0 = compound-well median, 100 = enzyme-acceptor control;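 active = mean percent activation in the counterscreen above 29.09%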;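 also: counterscreen on off-target GPR119 to flag nonselective hits from the GPR151 activator screen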
* = called active by the depositor; ! = not active in a repeat.

For CCCN(CCC)CCN1C(=O)C2C(C(=O)Nc3ccc(F)c(Cl)c3)C3C=CC2(O3)C1C(=O)NC1CCCC(C)C1C (centres undefined) the results were GPR151 ag 6.9*, TEAD-YAP block 9.0, FBW7 act -0.1, MITF inh 1.4, GPR151 conf act 1.2 and GPR119 counter -1.5.
For Cc1nc2c(C(=O)NCc3ccccn3)cnn2c(C)c1Cc1cccc(Cl)c1 the results were GPR151 ag 8.1*, TEAD-YAP block 1.1, FBW7 act -0.1, MITF inh -11.5, GPR151 conf act 1.9 and GPR119 counter 11.8.
Screening CCn1c(C)nc2cc(CO)ccc21 returned GPR151 ag 1.1, TEAD-YAP block -6.1, FBW7 act 0.4 and MITF inh 9.6.
O=C(Nc1ccccc1)N1CCN(c2nc(-c3ccc(Cl)cc3)cs2)CC1 was read as GPR151 ag 4.0, TEAD-YAP block -3.3, FBW7 act -0.2 and MITF inh -1.9.
Screening CC(C)OC(=O)/C(C#N)=C\c1cccs1 returned GPR151 ag 6.0*, TEAD-YAP block -5.1, FBW7 act 0.0, MITF inh -2.3, GPR151 conf act -0.6 and GPR119 counter -8.8.
Screening Cc1ccc(C)c(OCC(=O)O/N=C(\N)c2ccc(I)cc2)c1 returned GPR151 ag 5.5*, TEAD-YAP block 3.5, FBW7 act -0.1, MITF inh -13.5, GPR151 conf act 0.0 and GPR119 counter -2.2.
For CC(C)n1c(=O)n(CCN2CCCCC2)c2cccnc21 the results were GPR151 ag -0.2, TEAD-YAP block 6.6, FBW7 act 0.2 and MITF inh 3.7.
C=CCOc1ccc(/C=C2\C(=O)NC(C)=C2C(=O)OC)cc1 was read as GPR151 ag 5.2*, TEAD-YAP block -3.1, FBW7 act -0.2, MITF inh 6.1, GPR151 conf act 1.3 and GPR119 counter 19.0.
`Cc1cc(C=C2C(=O)NC(=S)NC2=O)c(C)n1-c1ccc([N+](=O)[O-])cc1` gave GPR151 ag 6.1*, TEAD-YAP block -14.1, FBW7 act -0.2, MITF inh 1.4, GPR151 conf act 0.3 and GPR119 counter 6.9.
C=CCn1c(O)c(/C=C2\C=CC=N2)c(=O)[nH]c1=S was read as GPR151 ag -0.5, TEAD-YAP block 16.5, FBW7 act -0.1 and MITF inh 39.6.
For CC1Cc2cc(S(=O)(=O)CCC(=O)Nc3ccccc3Cl)ccc2N1C(=O)C1CC1 (centres undefined) the results were GPR151 ag 5.2*, TEAD-YAP block 13.9, FBW7 act 0.0, MITF inh 1.9, GPR151 conf act 0.5 and GPR119 counter 1.0.
For COCC(=O)N1CCCc2ccc(NS(=O)(=O)c3cc(C)ccc3C)cc21 the results were GPR151 ag 6.8*, TEAD-YAP block 14.3, FBW7 act 0.0, MITF inh 6.3, GPR151 conf act 0.3 and GPR119 counter 0.0.
Screening O=C(NCc1ccccc1)/C(=N\O)c1ccccc1 returned GPR151 ag 6.2*, TEAD-YAP block -9.9, FBW7 act -0.1, MITF inh 4.8, GPR151 conf act -0.7 and GPR119 counter -5.4.
Screening O=C(CCN1CCN(C2c3ccccc3-c3ccccc32)CC1)Nc1ccc(F)cc1 returned GPR151 ag 6.8*, TEAD-YAP block -6.2, FBW7 act -0.1, MITF inh -1.4, GPR151 conf act -0.1 and GPR119 counter 8.2.
For Cc1ccc(CNC(=O)c2cccn3c(=O)c4ccccc4nc23)cc1 the results were GPR151 ag 0.3, TEAD-YAP block -10.6, FBW7 act 0.3 and MITF inh 6.7.
For COc1ccc(CN2CCN(C(=O)c3ccccc3)CC2)cc1 the results were GPR151 ag -0.5, TEAD-YAP block 1.5, FBW7 act 0.0 and MITF inh 37.9.
O=C(c1ccco1)N1CCC(N2CCN(c3ccccc3)CC2)CC1 was read as GPR151 ag -1.5, TEAD-YAP block -3.4, FBW7 act -0.1 and MITF inh 21.0.
For CC1CCN(C(=O)CCNC(=O)c2cccs2)CC1 the results were GPR151 ag -0.6, TEAD-YAP block -14.3, FBW7 act 0.0 and MITF inh 4.2.
`Cc1cc(NC(=O)Cc2ccc(-c3ccccc3)cc2)ccc1N1CCCC1=O` gave GPR151 ag 1.6, TEAD-YAP block 10.9, FBW7 act 0.0 and MITF inh 8.1.
Screening CC(=O)c1ccc(NC(=O)CSc2nnc(C3CC3)n2C)cc1 returned GPR151 ag 2.4, TEAD-YAP block 13.5, FBW7 act -0.1 and MITF inh 9.8.
CC(C)(C)C1=NN(CCC(=O)O)C(=O)c2cc3ccccc3n2C1 was read as GPR151 ag 7.7*, TEAD-YAP block 0.1, FBW7 act 0.0, MITF inh -2.1, GPR151 conf act -0.1 and GPR119 counter 9.6.
Screening CCc1ccc(C(=O)N2CCNCC2)cc1 returned GPR151 ag 0.2, TEAD-YAP block 7.7, FBW7 act -0.1 and MITF inh 0.7.
For CN(C)CCOC1=Cc2ccccc2Sc2ccc(Cl)cc21 the results were GPR151 ag 5.7*, FBW7 act 0.7, MITF inh 12.4, GPR151 conf act 0.2 and GPR119 counter -6.4.
`Cc1sc2nc(C(C)C)n3c(=O)n(CCN4CCCC4)nc3c2c1C` gave GPR151 ag 11.2*, TEAD-YAP block 8.0, FBW7 act -0.4, MITF inh -2.3, GPR151 conf act 0.1 and GPR119 counter 3.3.
NC(=O)c1ccc(NC(=O)Cn2cc(S(=O)(=O)Cc3ccccc3)c3ccccc32)cc1 was read as GPR151 ag -0.1, TEAD-YAP block -3.8, FBW7 act 0.2 and MITF inh 7.5.
For CC(Oc1ccc(Br)cc1)C(=O)Nc1ccc(C(N)=O)cc1 (centres undefined) the results were GPR151 ag 5.7*, TEAD-YAP block 8.3, FBW7 act -0.3, MITF inh -7.4, GPR151 conf act -0.2 and GPR119 counter -2.0.
For Cc1nccn1CCNC(=O)c1cccc2ccccc12 the results were GPR151 ag 6.0*, TEAD-YAP block 0.8, FBW7 act -0.2, MITF inh -0.7, GPR151 conf act -0.8 and GPR119 counter -9.8.
CCOc1ccc(-n2c(N)c(C(=O)Nc3ccccc3C)sc2=S)cc1 was read as GPR151 ag -0.3, TEAD-YAP block 7.2, FBW7 act 0.1 and MITF inh 12.7.

Compound activity as filed in PubChem BioAssay.
